ATXN2 expr inh = reduces ATXN2 reporter expression in HEK-293 cells; AID 1745845; HEK-293 ATXN2-luciferase reporter, luminescence, 24 h; hit rate 0.72% among 360,000; Potency, µM (series often up to 57 µM), for the others: top-dose activity change, negative = inhibition, usual class: inhibitors; also: % is scaled to controls: 0 for no effect and ±100 for the full control effect; nearly all actives have a fitted effect of over 55% in size
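qHTS (up to 57 uM final) was run with 24 h compound exposure of reporter cells at 37 °C. Each well was multiplexed: SteadyGlo luminescence measured ATXN2-luciferase expression after a fluorogenic Gly-Phe-AFC viability readout (25 uM final).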
HT1080 IDH1KD tx = HT-1080 IDH1 knockdown cell toxicity (counter line); Potency, µM (doses to about 46.1 µM), for inactives: at the highest dose activity, negative = toxicity, actives largely listed as cytotoxic; HT-1080 IDH1 knockdown viability, ATP luminescence, 48 h; hit rate 2% among 360,000;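 also: 0% = DMSO wells and -100% = cell-free medium wells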
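Assay cells: HT-1080 with IDH1 knockdown, 750 per well, RPMI/5% FBS. Exposure: 48 h at 37 °C following 2 h pre-incubation. Read: CellTiter-Glo luminescence; fitted concentration-response, curve class assigned.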
HT1080-NT tox = kills 2HG-producing HT-1080-NT fibrosarcoma cells; HT-1080-NT fibrosarcoma viability, CellTiter-Glo ATP luminescence, 48 h; Potency, µM (series often up to 46.1 µM), for the others: at the highest dose activity, negative = less viability, hits mostly cytotoxic; hit rate 1.6% among 360,000; AID 686970;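 also: NT is the 2HG producing partner of a matched IDH1 knockdown line; 0% = DMSO-treated cells and -100% = media-only wells without cells; nearly all actives have a fitted effect of over 55% in size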
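750 cells/well, RPMI + 5% FBS; 2 h settle, compound pin-transfer, 48 h at 37 degrees C. CellTiter-Glo 10 min RT, luminescence. Normalized to DMSO and media-only wells.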
KB-V1 MDR tox = KB-V1 MDR subline cytotoxicity; KB-V1 MDR cells viability, CellTiter-Glo, 72 h; Potency, µM (top dose mostly 46.1 µM), most hits filed as cytotoxic; hit rate 3.4% among 400,000; also: % is scaled to controls: 0 for no effect and ±100 for the full control effect; nearly all actives have a fitted effect of over 60% in size
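Cytotoxicity toward P-gp-expressing KB-V1 cells was determined as loss of CellTiter-Glo luminescence after 72 h at 37 degrees C. Compounds were tested in quantitative HTS format across a concentration range, with curves fitted to normalized data.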
ATXN viability = cell viability loss in ATXN counter-screen; S2 cells (HEK-293 line with an ATXN2-luciferase reporter) viability, CellTiter-Fluor protease fluorescence, 24 h; Potency, µM (top dose mostly 56.7 µM), hits mostly cytotoxic; hit rate 0.49% among 400,000; AID 651635; also: nearly all actives have a fitted effect of over 40% in size
KB-3-1 cytotox = KB-3-1 parental cell cytotoxicity. KB-3-1 viability, CellTiter-Glo ATP luminescence, 72 h. Potency, µM (series often up to 46.1 µM), actives largely listed as cytotoxic. hit rate 1.4% among 400,000. AID 1347075; also: % is scaled to controls: 0 for no effect and ±100 for the full control effect; nearly all actives have a fitted effect of over 60% in size
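Parental KB-3-1 viability, qHTS format: 72 h compound exposure, 37 °C; CellTiter-Glo; media-only wells and DMSO plates as controls; concentration-effect fits on corrected data.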
Numbers without * were called inactive; i = inactive; u = inconclusive; x = no result shown. Compounds with a hit are over-represented: about 6.2% of the library has one in this group of screens. Calls follow the shape of the dose curve; as a rule, active = well fitted curve in the direction sought with a large enough effect; inconclusive = small, poorly fitted or top-dose-only effect, or another doubt; inactive = no such curve, though single readings can be large; an effect the other way counts as inactive or inconclusive. Potency is read from the fitted curve at half-maximal effect.

SMILES | ATXN2 expr inh | HT1080 IDH1KD tx | HT1080-NT tox | KB-V1 MDR tox | ATXN viability | KB-3-1 cytotox
COc1ccccc1N1CCN(C(=O)NCc2ccc(Cl)cc2)CC1 | -8% | -8% | -12% | i | i | i
Cc1nc(N2CCN(c3ccccn3)CC2)c2c(C)c(C(=O)N3CCN(c4ccccc4F)CC3)sc2n1 | u | -4% | -25% | 21µM* | u | u
Cc1ccc2c(c1)[C@H]1[C@H](CO2)[C@H](c2ccccc2)[C@]2(C)C(=O)Nc3ccc(F)cc3C(=O)N12 | u | 5.8µM* | u | u | u | u
Cc1ccc(CNC(=O)Cn2cc(S(=O)(=O)Cc3ccccc3Cl)c3ccccc32)cc1 | x | x | x | i | x | i
CC(C)(C)c1ccc(C(=O)NCCCN2CCN(CCCNC(=O)c3ccc(C(C)(C)C)cc3)CC2)cc1 | u | u | 18µM* | 18µM* | 28µM* | u
CCCOc1ccc(F)cc1-c1cc(C(=O)Nc2ccc(C(C)C)cc2)[nH]n1 | u | 23µM* | u | i | u | u
CSc1ccc(-c2ccc(C(=O)NCC3CCCO3)c(N3CCC(O)CC3)n2)cc1 (stereo not given) | x | x | x | x | i | x
O=C(N/N=C/c1cn(CCOc2ccccc2)c2ccccc12)c1ccncc1 | 3% | 1% | 11% | i | x | i
CCOCCCNC(=O)CN1C(=O)/C(=C/c2ccccc2)Sc2ccccc21 | -1% | 3% | 7% | 15µM* | i | i
Cc1cc2ccccn2c1C(=O)c1ccccc1F | 3% | u | 15µM* | u | i | u
COc1cccc(CNC(=O)c2ccc(-n3c(C)cc4c3CCC(C)C4)cc2)c1 (stereo not given) | 0% | x | x | i | i | i
O=C1CC(SC(=Nc2ccccc2)Nc2ccccc2)C(=O)N1c1ccc(Cl)c(Cl)c1 (stereo not given) | -35% | u | u | 16µM* | i | u
CN(C)Cc1csc(NC(=O)Nc2ccccc2Cc2ccccc2)n1 | -2% | u | 15µM* | i | u | i
O=C(Cn1cnc2c(nnn2Cc2ccc(Cl)cc2)c1=O)N1CCCc2ccccc21 | 1% | 3% | 16% | i | i | i
c1ccc2c(Nc3nc(N4CCOCC4)c4ccccc4n3)cccc2c1 | u | 15µM* | 21µM* | u | i | u
COc1ccccc1NC(=S)N(Cc1ccco1)Cc1cc2cccc(C)c2[nH]c1=O | -18% | -8% | -2% | u | i | i
O=C(Nc1ccc(Cl)cc1)c1ccc(S(=O)(=O)N2CCOCC2)cc1 | -9% | -7% | 3% | i | i | i
O=C(Nc1ccc2c(c1)OCCO2)C1CCN(S(=O)(=O)c2cccs2)CC1 | 10% | 22% | -1% | 15µM* | i | i
COC(=O)c1cccc(S(=O)(=O)N(Cc2ccco2)Cc2cc3cc(OC)ccc3[nH]c2=O)c1 | 0% | -28% | -28% | 16µM* | i | i
CC(=O)CC/C=C(\C)CC/C=C(\C)CC/C=C(\C)CCC=C(C)C | 7% | x | x | x | i | x
CCc1ccc(-c2nc(CSCC(=O)N3CCN(c4ccccn4)CC3)c(C)o2)cc1 | u | u | 2% | 18µM* | u | u
CCCN1CCC(=O)N(CCSc2ccc(OC)cc2)CC1 | 11% | 23µM* | u | i | i | u
COC(=O)N/N=C/c1cn(Cc2ccccc2Cl)c2ccccc12 | -17% | u | -19% | i | i | i
Nc1ccn(C2CO[C@H](CO)O2)c(=O)n1 (stereo not given in full) | -3% | x | x | x | i | x
O=C(NCCCOc1cccc(CN2CCCCC2)c1)c1ccc(Cl)c(Cl)c1 | -21% | 23µM* | 21µM* | i | i | i
CN(c1ccccc1)S(=O)(=O)c1ccc(NC(=O)c2cc(=O)c3ccccc3o2)cc1 | 0% | x | x | i | i | i
CCCCOc1ccc(C(=O)Nc2cccc(C)n2)cc1 | 47% | 3% | -6% | 16µM* | i | u

Screens: PubChem BioAssay, National Center for Advancing Translational Sciences (NCATS)
